Consider 31 targets from the supplement of paper PMC12819154, “High-throughput peptide-centric local stability assay extends protein–ligand identification to membrane proteins, tissues and bacteria” (Nature Structural & Molecular Biology, 2025).
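Also: lysate desalted by size exclusion to strip endogenous ATP, peptide intensities built from DIA-NN precursor signals, and peptides missing any value discarded before comparison.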

UniProt P0AEH3, sequence (P0AEH3 whole entry): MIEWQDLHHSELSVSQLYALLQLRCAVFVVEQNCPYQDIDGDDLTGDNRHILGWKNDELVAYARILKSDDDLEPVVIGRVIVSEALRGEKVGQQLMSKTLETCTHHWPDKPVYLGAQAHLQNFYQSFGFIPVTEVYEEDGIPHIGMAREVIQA
UniProt P31129, sequence (P31129 whole entry): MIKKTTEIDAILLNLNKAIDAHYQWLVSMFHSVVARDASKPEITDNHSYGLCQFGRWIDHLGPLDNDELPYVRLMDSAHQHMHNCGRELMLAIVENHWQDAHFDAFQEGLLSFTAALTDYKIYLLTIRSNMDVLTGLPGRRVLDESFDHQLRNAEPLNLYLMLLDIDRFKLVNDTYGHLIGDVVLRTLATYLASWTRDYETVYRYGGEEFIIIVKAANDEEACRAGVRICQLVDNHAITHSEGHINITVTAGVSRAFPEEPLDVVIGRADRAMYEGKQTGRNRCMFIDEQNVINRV
UniProt P36929, sequence (P36929 whole entry): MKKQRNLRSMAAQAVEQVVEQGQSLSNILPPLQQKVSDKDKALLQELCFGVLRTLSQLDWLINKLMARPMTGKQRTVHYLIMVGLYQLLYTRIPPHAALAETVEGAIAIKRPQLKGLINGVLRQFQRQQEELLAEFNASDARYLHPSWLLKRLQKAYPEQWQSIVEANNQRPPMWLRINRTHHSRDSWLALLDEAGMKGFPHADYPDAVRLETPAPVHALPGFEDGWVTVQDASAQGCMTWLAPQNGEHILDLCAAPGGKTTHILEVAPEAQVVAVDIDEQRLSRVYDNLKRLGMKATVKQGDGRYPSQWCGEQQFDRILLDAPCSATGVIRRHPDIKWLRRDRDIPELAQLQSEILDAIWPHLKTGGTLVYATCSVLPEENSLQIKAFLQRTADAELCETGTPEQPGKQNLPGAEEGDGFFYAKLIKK
UniProt P21693, sequence (P21693 whole entry): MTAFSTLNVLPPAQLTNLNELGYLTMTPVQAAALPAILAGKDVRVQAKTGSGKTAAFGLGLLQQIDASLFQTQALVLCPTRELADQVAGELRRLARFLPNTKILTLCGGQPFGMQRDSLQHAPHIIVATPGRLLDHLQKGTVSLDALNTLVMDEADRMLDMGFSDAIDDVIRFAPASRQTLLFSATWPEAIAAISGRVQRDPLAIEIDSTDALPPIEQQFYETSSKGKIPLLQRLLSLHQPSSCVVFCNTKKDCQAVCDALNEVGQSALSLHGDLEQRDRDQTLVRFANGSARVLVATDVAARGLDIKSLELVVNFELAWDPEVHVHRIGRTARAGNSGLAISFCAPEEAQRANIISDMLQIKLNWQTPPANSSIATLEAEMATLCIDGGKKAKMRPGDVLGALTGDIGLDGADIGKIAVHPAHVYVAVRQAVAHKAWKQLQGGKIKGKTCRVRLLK
UniProt Q46868, sequence (Q46868 whole entry): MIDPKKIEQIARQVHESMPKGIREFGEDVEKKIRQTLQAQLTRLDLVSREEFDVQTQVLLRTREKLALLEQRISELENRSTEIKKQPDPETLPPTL
UniProt P76226, sequence (P76226 whole entry): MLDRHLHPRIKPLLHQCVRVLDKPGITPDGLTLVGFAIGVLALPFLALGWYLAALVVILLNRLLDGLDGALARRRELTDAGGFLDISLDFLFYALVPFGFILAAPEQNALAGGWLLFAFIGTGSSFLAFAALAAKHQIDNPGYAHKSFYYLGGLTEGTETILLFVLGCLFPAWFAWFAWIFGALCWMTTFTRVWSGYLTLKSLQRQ
UniProt Q46851, sequence (Q46851 whole entry): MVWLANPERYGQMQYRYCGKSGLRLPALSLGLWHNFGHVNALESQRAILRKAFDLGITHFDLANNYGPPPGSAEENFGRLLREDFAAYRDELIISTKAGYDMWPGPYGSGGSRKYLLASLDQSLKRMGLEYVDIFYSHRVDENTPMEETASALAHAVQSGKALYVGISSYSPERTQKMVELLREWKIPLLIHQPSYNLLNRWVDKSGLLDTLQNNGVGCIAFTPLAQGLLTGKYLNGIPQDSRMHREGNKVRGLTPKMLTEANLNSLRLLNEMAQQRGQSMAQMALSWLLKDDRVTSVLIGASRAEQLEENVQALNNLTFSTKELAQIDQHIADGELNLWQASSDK
UniProt P00887, sequence (P00887 whole entry): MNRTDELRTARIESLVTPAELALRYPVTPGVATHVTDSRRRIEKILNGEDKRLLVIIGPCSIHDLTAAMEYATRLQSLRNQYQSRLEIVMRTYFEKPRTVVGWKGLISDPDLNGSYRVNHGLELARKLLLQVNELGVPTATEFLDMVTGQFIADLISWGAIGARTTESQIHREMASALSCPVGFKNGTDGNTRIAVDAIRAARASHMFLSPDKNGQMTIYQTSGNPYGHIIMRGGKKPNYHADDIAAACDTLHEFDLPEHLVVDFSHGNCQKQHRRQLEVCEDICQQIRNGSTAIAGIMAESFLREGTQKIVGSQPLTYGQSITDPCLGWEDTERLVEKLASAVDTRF
UniProt P11557, sequence (P11557 whole entry): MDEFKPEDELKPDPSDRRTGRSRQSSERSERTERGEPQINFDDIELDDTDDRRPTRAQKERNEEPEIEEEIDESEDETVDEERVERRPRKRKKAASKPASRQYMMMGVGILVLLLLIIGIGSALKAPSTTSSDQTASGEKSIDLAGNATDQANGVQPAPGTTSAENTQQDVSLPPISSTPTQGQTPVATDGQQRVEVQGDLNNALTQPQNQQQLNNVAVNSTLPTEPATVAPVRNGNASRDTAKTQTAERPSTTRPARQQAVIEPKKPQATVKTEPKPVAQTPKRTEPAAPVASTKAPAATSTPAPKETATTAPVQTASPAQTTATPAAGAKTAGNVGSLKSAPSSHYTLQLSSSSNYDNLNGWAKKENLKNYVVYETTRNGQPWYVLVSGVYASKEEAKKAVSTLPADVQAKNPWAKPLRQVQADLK
UniProt P75821, sequence (P75821 whole entry): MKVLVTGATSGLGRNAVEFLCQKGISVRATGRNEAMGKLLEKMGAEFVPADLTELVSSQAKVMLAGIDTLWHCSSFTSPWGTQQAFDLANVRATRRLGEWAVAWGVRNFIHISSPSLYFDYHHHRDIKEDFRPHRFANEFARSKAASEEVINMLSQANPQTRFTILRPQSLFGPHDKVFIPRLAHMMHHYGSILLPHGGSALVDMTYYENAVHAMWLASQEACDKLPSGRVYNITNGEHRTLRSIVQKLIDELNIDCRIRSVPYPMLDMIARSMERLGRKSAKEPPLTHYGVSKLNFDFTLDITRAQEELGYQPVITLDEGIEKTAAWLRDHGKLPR
UniProt P32662, sequence (P32662 whole entry): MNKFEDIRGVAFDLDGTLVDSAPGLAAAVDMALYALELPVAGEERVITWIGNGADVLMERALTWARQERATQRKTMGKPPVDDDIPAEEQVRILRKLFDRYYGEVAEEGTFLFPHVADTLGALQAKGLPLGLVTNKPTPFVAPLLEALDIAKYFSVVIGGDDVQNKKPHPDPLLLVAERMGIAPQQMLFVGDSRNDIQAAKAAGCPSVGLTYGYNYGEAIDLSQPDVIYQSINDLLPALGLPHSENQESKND
UniProt P76027, sequence (P76027 whole entry): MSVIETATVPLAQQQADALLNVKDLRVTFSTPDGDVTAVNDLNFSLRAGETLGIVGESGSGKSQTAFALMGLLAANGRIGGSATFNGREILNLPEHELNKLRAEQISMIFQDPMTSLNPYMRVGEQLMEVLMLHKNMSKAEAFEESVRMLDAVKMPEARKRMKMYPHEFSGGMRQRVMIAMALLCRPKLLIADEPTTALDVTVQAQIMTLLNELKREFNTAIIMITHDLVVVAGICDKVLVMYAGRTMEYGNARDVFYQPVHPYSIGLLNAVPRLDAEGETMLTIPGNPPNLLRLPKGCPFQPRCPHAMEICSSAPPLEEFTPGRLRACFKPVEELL
UniProt P22525, sequence (P22525 whole entry): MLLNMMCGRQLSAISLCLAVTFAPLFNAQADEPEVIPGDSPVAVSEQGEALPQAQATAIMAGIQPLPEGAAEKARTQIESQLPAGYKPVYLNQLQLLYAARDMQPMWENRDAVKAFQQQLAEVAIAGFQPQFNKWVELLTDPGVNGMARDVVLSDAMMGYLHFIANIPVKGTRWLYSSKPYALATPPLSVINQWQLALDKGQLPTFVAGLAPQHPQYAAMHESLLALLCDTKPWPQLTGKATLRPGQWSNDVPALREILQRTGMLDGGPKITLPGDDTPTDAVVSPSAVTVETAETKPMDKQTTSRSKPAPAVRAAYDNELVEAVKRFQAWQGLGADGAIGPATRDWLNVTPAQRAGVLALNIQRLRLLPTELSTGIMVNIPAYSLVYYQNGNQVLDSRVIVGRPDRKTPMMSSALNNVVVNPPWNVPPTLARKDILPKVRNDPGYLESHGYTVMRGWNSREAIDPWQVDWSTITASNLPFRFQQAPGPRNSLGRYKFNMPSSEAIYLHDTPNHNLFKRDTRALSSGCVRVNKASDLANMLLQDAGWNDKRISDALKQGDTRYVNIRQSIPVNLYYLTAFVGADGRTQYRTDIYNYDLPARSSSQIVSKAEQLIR
UniProt P05707, sequence (P05707 whole entry): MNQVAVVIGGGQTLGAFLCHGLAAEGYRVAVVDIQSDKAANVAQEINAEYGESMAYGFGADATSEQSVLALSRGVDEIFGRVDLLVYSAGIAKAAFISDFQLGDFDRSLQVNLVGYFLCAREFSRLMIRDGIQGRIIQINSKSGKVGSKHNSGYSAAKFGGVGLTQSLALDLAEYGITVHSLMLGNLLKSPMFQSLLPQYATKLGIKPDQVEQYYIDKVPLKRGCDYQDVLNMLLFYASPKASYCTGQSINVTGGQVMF
UniProt P37028, sequence (P37028 whole entry): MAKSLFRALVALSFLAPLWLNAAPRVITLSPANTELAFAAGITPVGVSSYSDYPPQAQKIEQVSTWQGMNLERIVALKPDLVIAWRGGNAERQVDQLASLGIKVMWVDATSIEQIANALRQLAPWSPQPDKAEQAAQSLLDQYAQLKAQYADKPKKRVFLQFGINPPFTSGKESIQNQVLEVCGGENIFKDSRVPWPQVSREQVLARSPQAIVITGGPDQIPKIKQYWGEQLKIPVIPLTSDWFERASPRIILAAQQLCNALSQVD

Compound in this assay: Nc1ncnc2c1ncn2[C@@H]1O[C@H](COP(=O)(O)OP(=O)(O)OP(=O)(O)O)[C@@H](O)[C@H]1O [adenosine 5'-triphosphate]
As to the kind of experiment: log2 fold change of tryptic peptide abundance, ligand vs vehicle (limited proteolysis) (log2 ratio); higher = more trypsin-susceptible (destabilized). Conditions: ligand concentration: 5 mM; sample: E. coli desalted lysate; replicate design: treated before aliquoting. How it is done: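 HT-PELSA: desalted E. coli K-12 BW25113 lysate (with 12 mM MgCl2) incubated with 5 mM ATP (pH 7) or water for 30 min at 25 C, then a 4 min trypsin pulse at 22 C. Peptides were quantified by DIA-MS (4 replicates). Value is the peptide log2 fold change (treated/control); negative = stabilized. Scale: negative = ligand-stabilized region.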
Consider “UniProt P15038 (peptide sequence: LHTEDITAR, peptide start residue: 265)”, for which the log2 fold change is -2.37.

On to “UniProt P76340 (peptide sequence: ILLIEDNQR, peptide start residue: 3)”, for which the log2 fold change was -0.349.

As for “UniProt P00887 (peptide sequence: YPVTPGVATHVTDSRR, peptide start residue: 25)”, the log2 fold change was -0.488. As to “UniProt P75863 (peptide sequence: WVGPQMTR, peptide start residue: 122)”, the log2 fold change is -0.577. With “UniProt P00393 (peptide sequence: ISAAAHNELTK, peptide start residue: 228)” the figure was -0.559. On to “UniProt P76245 (peptide sequence: TPFVAHPALHS, peptide start residue: 331)”, for which the log2 fold change amounted to 1.1.

In the case of “UniProt P76558 (peptide sequence: TNLFMKPIFSQAR, peptide start residue: 427)”, the log2 fold change stood at 0.538. Then “UniProt P11557 (peptide sequence: AVSTLPADVQAK, peptide start residue: 402)”, with 0.435; and “UniProt P21693 (peptide sequence: ELADQVAGELRR, peptide start residue: 82)”, with -1.53. With “UniProt P0AEH3 (peptide sequence: VGQQLMSK, peptide start residue: 91)” the figure was 0.523; with “UniProt P77202 (peptide sequence: TLNIIMGNK, peptide start residue: 240)”, 0.511; with “UniProt P00954 (peptide sequence: QHLELSR, peptide start residue: 152)”, -0.982. Then “UniProt P37028 (peptide sequence: IVALKPDLVIAWR, peptide start residue: 74)”, with 0.465. As for “UniProt P76257 (peptide sequence: GQPLVVEAGTGTGK, peptide start residue: 38)”, the log2 fold change was -0.82. With “UniProt P76027 (peptide sequence: GCPFQPR, peptide start residue: 298)” the figure was 1.56; with “UniProt P05707 (peptide sequence: VGSKHNSGYSAAK, peptide start residue: 146)”, -3.4; with “UniProt P31129 (peptide sequence: SNMDVLTGLPGRR, peptide start residue: 129)”, -1.39.

In the case of “UniProt P23331 (peptide sequence: TVVYTAEIDDR, peptide start residue: 33)”, the log2 fold change is -1.64. With “UniProt P75821 (peptide sequence: DIKEDFRPHR, peptide start residue: 126)” the figure was -1.6; with “UniProt P0ADP0 (peptide sequence: EALTFVQNYHPALR, peptide start residue: 34)”, 0.493. For the target “UniProt P45395 (peptide sequence: LHVPLICITGRPESSMAR, peptide start residue: 122)”, the log2 fold change was found to be 1.09.

In the case of “UniProt P32662 (peptide sequence: TMGKPPVDDDIPAEEQVR, peptide start residue: 75)”, the log2 fold change stood at 0.514. With “UniProt P23894 (peptide sequence: SVGGEVIEQPR, peptide start residue: 61)” the figure was 2.55; with “UniProt P33594 (peptide sequence: VLQNAVLPAFPVRR, peptide start residue: 249)”, 0.401.

For the target “UniProt P22525 (peptide sequence: AGVLALNIQR, peptide start residue: 356)”, the log2 fold change was -0.343.

Consider “UniProt P76226 (peptide sequence: IKPLLHQCVR, peptide start residue: 10)”, for which the log2 fold change was -1.62. Then “UniProt P23538 (peptide sequence: QVKIEDVPQEQR, peptide start residue: 278)”, with -2.56; and “UniProt Q46851 (peptide sequence: YLNGIPQDSR, peptide start residue: 234)”, with -0.438; and “UniProt P77374 (peptide sequence: INHPDRLNYPMKR, peptide start residue: 106)”, with -0.781. For “UniProt Q46868 (peptide sequence: QVHESMPK, peptide start residue: 13)”, the log2 fold change is -0.305. In the case of “UniProt P36929 (peptide sequence: VYDNLKR, peptide start residue: 286)”, the log2 fold change was -1.2.
